Assay [1] can be described thus: anti-His antibody binders, primary screen, artefact control for SMM control protein annotation, biochemical, small-molecule microarray, 635 nm fluorescence (AID 1128).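 Note: score merges feature fluorescence with signal-to-noise for each printed compound spot.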 Conditions: anti-His Alexa647 antibody binding, higher = more signal.
The subject of assay [2] is Human papillomavirus type 1a E7 protein (residues 1-88). Nature of the assay: HPV1a E7 small-molecule binders, primary screen, biochemical, small-molecule microarray, residues 1-88, 635 nm (AID 1129). Conditions: small-molecule microarray binding, fluorescence 635 nm; higher = more signal.
Assay [3] deals with Focal adhesion kinase 1 (Homo sapiens) (UniProt Q05397). Kind of assay: small-molecule microarray binders of FAK, primary screen, biochemical, 635/667 nm fluorescence, BSA, DTT (AID 1130).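 Note: composite of spot emission at 667 nm and signal to noise over triplicate slides.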 Conditions: PTK2 binding, 635 nm fluorescence, higher = more signal.
Sequence of Focal adhesion kinase 1 (Homo sapiens) (Q05397 whole entry, looked up): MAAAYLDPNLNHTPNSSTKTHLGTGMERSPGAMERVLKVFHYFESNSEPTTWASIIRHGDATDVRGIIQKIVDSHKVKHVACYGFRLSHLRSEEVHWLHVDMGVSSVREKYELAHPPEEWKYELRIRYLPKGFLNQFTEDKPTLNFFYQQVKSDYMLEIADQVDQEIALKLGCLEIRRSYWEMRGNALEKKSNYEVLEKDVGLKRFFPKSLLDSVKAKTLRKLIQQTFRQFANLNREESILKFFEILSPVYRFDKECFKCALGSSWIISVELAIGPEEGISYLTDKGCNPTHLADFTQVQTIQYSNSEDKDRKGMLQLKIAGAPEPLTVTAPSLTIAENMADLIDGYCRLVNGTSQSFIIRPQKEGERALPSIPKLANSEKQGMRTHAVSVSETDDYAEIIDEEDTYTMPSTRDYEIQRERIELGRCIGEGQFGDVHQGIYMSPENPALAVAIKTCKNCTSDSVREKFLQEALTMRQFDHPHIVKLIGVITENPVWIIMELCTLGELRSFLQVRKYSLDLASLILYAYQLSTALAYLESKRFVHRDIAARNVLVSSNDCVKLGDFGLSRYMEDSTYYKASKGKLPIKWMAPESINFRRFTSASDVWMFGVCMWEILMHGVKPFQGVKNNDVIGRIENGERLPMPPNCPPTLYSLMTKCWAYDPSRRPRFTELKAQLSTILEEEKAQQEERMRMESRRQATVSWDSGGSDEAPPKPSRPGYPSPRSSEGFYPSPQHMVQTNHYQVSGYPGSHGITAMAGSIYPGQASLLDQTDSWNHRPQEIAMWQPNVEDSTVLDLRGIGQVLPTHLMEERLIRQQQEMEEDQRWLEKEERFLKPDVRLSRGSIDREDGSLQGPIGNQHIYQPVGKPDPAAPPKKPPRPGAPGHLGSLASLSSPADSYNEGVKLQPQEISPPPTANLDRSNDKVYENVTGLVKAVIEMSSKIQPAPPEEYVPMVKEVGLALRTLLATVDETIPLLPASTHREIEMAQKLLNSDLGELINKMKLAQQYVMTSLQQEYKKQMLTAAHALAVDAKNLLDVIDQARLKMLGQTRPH
Assay [4] relates to Fibrinogen (Alexa647-labelled). Nature of the assay: fibrinogen binders on compound microarrays, profiling panel, artefact control for SMM control-protein annotation, biochemical, small-molecule microarray, 635/667 nm fluorescence (AID 1131).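 Note: z-score merges 667 nm fluorescence with per-spot signal-to-noise over triplicate slides.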 The settings on record: fibrinogen-A647 binding fluorescence, higher = more signal.
For assay [5], the target named is Follistatin (Homo sapiens) (UniProt P19883). Nature of the assay: follistatin binders on small-molecule microarrays, primary screen, biochemical, small-molecule microarray, 635/667 nm fluorescence (AID 1132). Conditions: FST binding, 635 nm fluorescence, higher = more signal.
Sequence of Follistatin (Homo sapiens) (P19883 whole entry, looked up): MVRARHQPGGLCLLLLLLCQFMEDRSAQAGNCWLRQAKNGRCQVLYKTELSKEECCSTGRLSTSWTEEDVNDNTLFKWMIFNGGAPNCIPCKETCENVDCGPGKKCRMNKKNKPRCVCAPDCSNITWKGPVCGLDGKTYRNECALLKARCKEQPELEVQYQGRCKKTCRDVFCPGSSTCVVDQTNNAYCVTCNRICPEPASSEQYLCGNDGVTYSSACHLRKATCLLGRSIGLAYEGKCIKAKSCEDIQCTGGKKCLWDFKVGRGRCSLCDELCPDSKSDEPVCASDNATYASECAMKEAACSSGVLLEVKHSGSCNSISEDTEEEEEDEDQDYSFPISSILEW
The target in assay [6] is Fibroblast growth factor 2 (Homo sapiens) (UniProt P09038). Kind of assay: FGF2 binders on small-molecule microarrays, primary screen, biochemical, small-molecule microarray, 635/667 nm fluorescence (AID 1133). Conditions: small-molecule microarray binding, FGF2, fluorescence 635/667; higher = more signal.
Sequence of Fibroblast growth factor 2 (Homo sapiens) (P09038 whole entry, looked up): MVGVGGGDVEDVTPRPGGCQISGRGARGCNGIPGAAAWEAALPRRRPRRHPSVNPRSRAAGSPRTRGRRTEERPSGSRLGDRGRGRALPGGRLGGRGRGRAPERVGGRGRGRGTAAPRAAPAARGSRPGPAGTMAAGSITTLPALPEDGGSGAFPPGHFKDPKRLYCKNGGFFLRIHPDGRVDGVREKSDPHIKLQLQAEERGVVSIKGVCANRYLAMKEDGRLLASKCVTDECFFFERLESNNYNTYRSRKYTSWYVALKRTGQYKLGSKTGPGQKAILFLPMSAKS
Assay [7] is described as follows: mitochondrial membrane potential change in A549 cells, profiling panel, cell-based, JC-1 fluorescence, basal, 24 h, 100 nL (AID 1138).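 Note: A549 lung adenocarcinoma cells under basal conditions with no added stimulus; test concentration not given here.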 Conditions: higher = more signal.
Another assay relates to Lefty1. Nature of the assay: Lefty1 binders on small-molecule microarrays, primary screen, biochemical, small-molecule microarray, 635/667 nm fluorescence (AID 1139). The settings on record: small-molecule microarray binding, fluorescence 635/667; higher = more signal.
Assay [8] deals with wheat germ agglutinin (Triticum aestivum), Alexa647-labelled. Kind of assay: wheat germ agglutinin binders on compound microarrays, profiling panel, artefact control for SMM control-protein annotation, biochemical, small-molecule microarray, 635/667 nm fluorescence (AID 1140).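 Note: score merges 667 nm feature emission with signal to noise over triplicate slides.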 The settings on record: WGA-A647 binding, 635 nm fluorescence, higher = more signal.
In assay [9] the target is Luciferin 4-monooxygenase (Photinus pyralis) (UniProt P08659). Nature of the assay: firefly luciferase enzyme inhibitors, primary screen, biochemical, luminescence, purified enzyme, 2006 set (AID 1141).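 Note: cell-free assay with purified firefly luciferase at 100 ng per well in PBS; test concentration not given here.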 Conditions: SteadyGlo luminescence, 30 min, higher = more signal, called active from +8 up or from −8 down.
Sequence of Luciferin 4-monooxygenase (Photinus pyralis) (P08659 whole entry, looked up): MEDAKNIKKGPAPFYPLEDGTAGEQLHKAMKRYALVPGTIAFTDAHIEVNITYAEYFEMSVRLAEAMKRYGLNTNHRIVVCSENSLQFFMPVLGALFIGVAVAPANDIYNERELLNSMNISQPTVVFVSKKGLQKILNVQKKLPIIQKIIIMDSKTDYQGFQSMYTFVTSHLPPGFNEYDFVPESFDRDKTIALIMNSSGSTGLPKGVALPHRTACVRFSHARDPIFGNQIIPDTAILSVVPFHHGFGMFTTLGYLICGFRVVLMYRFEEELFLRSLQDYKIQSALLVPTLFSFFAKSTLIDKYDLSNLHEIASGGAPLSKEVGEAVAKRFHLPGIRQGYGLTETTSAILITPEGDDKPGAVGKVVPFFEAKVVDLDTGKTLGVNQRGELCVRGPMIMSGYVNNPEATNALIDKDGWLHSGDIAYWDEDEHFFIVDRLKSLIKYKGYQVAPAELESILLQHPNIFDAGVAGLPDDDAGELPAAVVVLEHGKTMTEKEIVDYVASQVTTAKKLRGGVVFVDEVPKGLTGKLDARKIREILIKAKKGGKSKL
The subject of assay [10] is Wnt5a (protein binding on small-molecule microarray). Nature of the assay: Wnt5a binders on small-molecule microarray, primary screen, biophysical, 635/667 nm fluorescence (AID 1142).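 Note: fluorescence read at 667 nm with signal to noise per printed feature.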 The settings on record: 635 nm fluorescence, higher = more signal.
Assay [11] in a line: cell viability in Huh7 cells, primary screen, cytotoxicity control for HCV replication inhibitor project, CellTiter-Glo luminescence, basal, 48 h (AID 1143).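 Note: Huh7 hepatoma cells carrying a hepatitis C replication reporter with no stimulus; test concentration not given here.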 Conditions: Huh7 HCV replicon, higher = more signal, called active from +8 up or from −8 down.
A short description of assay [12]: P. aeruginosa biofilm formation inhibitors, primary screen, PAO1 strain, BacTiter-Glo luminescence, LB-PBS (AID 1144). Conditions: 12 h, higher = more signal.
Assay [13] is described as follows: CREB reporter modulators without forskolin, primary screen, cell-based, PC12, CRE-LacZ reporter, unstimulated (AID 1145). The settings on record: no forskolin, luminescence, 4.5 h, higher = more signal, called active from +8 up or from −8 down.
The nature of assay [14]: CREB reporter modulators under forskolin, primary screen, cell-based, PC12, CRE-LacZ reporter, forskolin-stimulated (AID 1146).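 Note: PC12 cells with 6xCRE LacZ reporter stimulated by forskolin 10 µM; beta-galactosidase reporter signal reflecting CREB driven transcription.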 Conditions: luminescence, 4.5 h, higher = more signal, called active from +8 up or from −8 down.
For assay [15], the target named is Streptavidin (Streptomyces avidinii) (UniProt P22629). Kind of assay: streptavidin binders on small-molecule microarray, primary screen, artefact control for SMM compound annotation, biophysical, 635/667 nm fluorescence (AID 1147).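 Note: signal reflects streptavidin binding to arrayed compounds as a control protein.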 Conditions: streptavidin binding, higher = more signal.
Sequence of Streptavidin (Streptomyces avidinii) (P22629 whole entry, looked up): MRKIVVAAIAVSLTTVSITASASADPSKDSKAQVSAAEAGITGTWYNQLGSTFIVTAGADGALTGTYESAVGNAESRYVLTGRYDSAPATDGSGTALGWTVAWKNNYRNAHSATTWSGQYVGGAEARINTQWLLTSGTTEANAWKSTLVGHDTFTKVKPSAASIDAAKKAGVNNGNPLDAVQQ
The nature of assay [16]: small-molecule binders of probe aInhba, primary screen, biochemical, small-molecule microarray, 635/667 nm fluorescence (AID 1148).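 Note: score merges 667nm spot fluorescence with signal-to-noise for antibody binding to printed compounds.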 Conditions: higher = more signal.
For assay [17], the target named is Torsin-1A (Homo sapiens) (UniProt O14656). Nature of the assay: torsin A binders from cell lysate, primary screen, small-molecule microarray, wild-type, 635/667 nm (AID 1149). Conditions: COS7 hTOR1A-WT lysate, 635 nm fluorescence, higher = more signal.
Sequence of Torsin-1A (Homo sapiens) (O14656 whole entry, looked up): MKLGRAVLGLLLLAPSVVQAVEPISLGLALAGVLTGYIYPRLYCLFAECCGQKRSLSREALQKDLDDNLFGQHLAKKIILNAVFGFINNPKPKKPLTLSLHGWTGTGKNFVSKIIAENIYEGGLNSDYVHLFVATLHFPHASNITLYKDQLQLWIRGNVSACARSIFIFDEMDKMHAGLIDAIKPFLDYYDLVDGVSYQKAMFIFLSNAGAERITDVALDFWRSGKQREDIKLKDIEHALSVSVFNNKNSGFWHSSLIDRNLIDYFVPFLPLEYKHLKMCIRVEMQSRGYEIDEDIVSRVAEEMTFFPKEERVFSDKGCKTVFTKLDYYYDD
Assay [18] has the same target. Kind of assay: small-molecule binders of mutant TOR1A in lysate, primary screen, cell lysate, small-molecule microarray, COS7 lysate, 635/667 nm fluorescence (AID 1150).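 Note: score pools 667 nm emission and signal to noise measuring lysate protein binding.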 Conditions: COS7 hTOR1A mutant lysate, 635 nm fluorescence, higher = more signal.
The subject of assay [19] is Sonic hedgehog protein (Shh). Nature of the assay: small-molecule binders of Shh protein, primary screen, biochemical, small-molecule microarray, 635/667 nm fluorescence (AID 1151).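 Note: Shh protein binding to compounds spotted on small-molecule microarray slides; score combines spot fluorescence intensity with signal-to-noise across triplicate slides.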 Conditions: small-molecule microarray binding, 635 nm fluorescence; higher = more signal.

These results are taken from PubChem BioAssay.

Activity calls are given as the source filed them. Unless noted, the rule behind the calls is not given here.

For `CC(C)(C)OC(=O)CC[C@@]1(C(=O)N2CCOCC2)N=C(c2ccc(OCCCO)cc2)O[C@@H]1c1ccccc1N=[N+]=[N-]`, the composite z-score stood at 3.1 in [1]; 1.29 in [2]; 0.288 in [3]; 1.01 in assay [4]; 1.36 in assay [5]; 1.22 in [6]. Further, the composite z-score stood at 0.885 in the assay on Lefty1; 0.987 in assay [8]; 1.23 in assay [10]; 1.93 in [15]; 0.27 in assay [16]; 0.802 with Torsin-1A (Homo sapiens) [17]. In addition, the composite z-score is 1.11 in the assay with Torsin-1A (Homo sapiens) [18] and 0.535 in [19]. For the same compound, the z-score is 1.9 in assay [7]; -10.6 (active) in assay [9]; -1.61 (inactive) in assay [11]; 0.321 (inactive) in assay [12]; 0.0686 (inactive) in assay [13]; -0.713 (inactive) in [14].
With `CCCNC(=O)[C@@]1(c2ccc([N+](=O)[O-])cc2)CC(=O)N(CC23CC4CC(CC(C4)C2)C3)[C@@H]1c1ccc(CO)cc1I`, the composite z-score was 1.02 in assay [1]; 1.08 in [2]; 1.19 in assay [3]; -0.0329 in assay [4]; 0.541 in assay [5]; 0.753 in assay [6]. In addition, the composite z-score with Lefty1 is -0.462; in assay [8] it was 0.519; in assay [10], 0.572; in assay [15], 0.131; in assay [16], 0.834; with Torsin-1A (Homo sapiens) [17] it was 0.253. The composite z-score in the assay with Torsin-1A (Homo sapiens) [18] was found to be 0.55; in assay [19], 0.825. Further, the z-score in assay [7] was 1.04; in [9] it was -0.1 (inactive); in [11], -5.46 (inactive); in [12] it was 0.468 (inactive); in assay [13], 0.234 (inactive); in assay [14], 0.299 (inactive).
On to `C=CCC(OC(C)=O)[C@@H]1[C@@H](N(Cc2ccc(-c3cccc(C(F)(F)F)c3)o2)C(=O)Cc2ccc(OC)cc2)c2cc(OCCCO)ccc2N1C(=O)Cc1ccc(OC)cc1` (stereo not given in full), for which the composite z-score in [1] was -0.381; in assay [2], -1.04; in assay [3], -0.127; in assay [4], -1.31; in [5], 0.544; in assay [6], 0.283. For the same compound, the composite z-score in the assay with Lefty1 is -0.0334; in [8], 0.0267; in [10], -0.294; in assay [15], -1.01; in assay [16], -0.154; with Torsin-1A (Homo sapiens) [17], -2.51. For the same compound, the composite z-score was -1.2 with Torsin-1A (Homo sapiens) [18] and 0.514 in [19]. The z-score in assay [7] was 0.212; in assay [9], 0.781 (inactive); in [11], -3.06 (inactive); in assay [12], -1.7 (inactive); in assay [13], 0.484 (inactive); in [14] it was 0.609 (inactive).
For `CC(C)NC(=O)[C@@H]1c2ccccc2C(=O)N(C2CCCCC2)[C@H]1c1ccc(CO)cc1`, the composite z-score in assay [1] came to 2.71; in [2], 1.15; in [3], 0.517; in assay [4], 0.137; in assay [5] it was 0.449; in assay [6], 0.525. For the same compound, the composite z-score in the assay with Lefty1 was -0.161; in assay [8], 0.577; in assay [10] it was 0.242; in assay [15] it was -0.148; in assay [16], 0.152; in the assay with Torsin-1A (Homo sapiens) [17], 0.13. Also, the composite z-score in the assay with Torsin-1A (Homo sapiens) [18] was -0.28; in assay [19], 0.0045. Also, the z-score in assay [7] was 0.483; in assay [9], 0.202 (inactive); in assay [11] it was -1.17 (inactive); in [12], 0.0353 (inactive); in [13], -0.529 (inactive); in assay [14], -0.579 (inactive).
On to `COCCOC(=O)N1C(=O)[C@@]2(c3cc(C#CCCO)ccc31)[C@H](C(=O)NC[C@H](O)c1ccccc1)[C@H]1C(=O)O[C@H](c3ccccc3)[C@H](c3ccccc3)N1[C@@H]2c1ccc(OCCO)cc1`, for which the composite z-score in assay [1] amounted to 0.714; in assay [2], 1.18; in assay [3], 1; in assay [4], 0.951; in assay [5], 1.28; in [6] it was 1.24. The composite z-score is 1.42 in the assay with Lefty1; 0.246 in assay [8]; 0.041 in assay [10]; 0.738 in assay [15]; 0.0444 in assay [16]; 0.269 with Torsin-1A (Homo sapiens) [17]. The composite z-score in the assay with Torsin-1A (Homo sapiens) [18] was found to be 0.126; in assay [19], 1.85. In addition, the z-score in assay [7] was -1.27; in assay [9], -1.09 (inactive); in assay [11], -3.14 (inactive); in assay [12] it was -1.71 (inactive); in assay [13], -1.97 (inactive); in assay [14] it was -1.18 (inactive).
